Bioassay records deposited in PubChem by several laboratories.
This is a sample that favours compounds with a hit; in the whole collection about 2.6% have one here.
eIF4E 4G PPI – eIF4E/eIF4G interaction inhibition in translation initiation. TR-FRET eIF4E-eIF4GI(517-606) binding, 2 h. inhibition, % at 21.7 µM. hit rate 0.37% among 220,000. AID 782;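 active = inhibition above about 30%, limit read from the data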;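 note: 0% = full FRET control wells and 100% = background wells lacking eIF4GI fragment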
Mcl1-Noxa inh – disrupts binding of human Mcl-1 to Noxa peptide; TR-FRET Mcl-1/Noxa peptide binding, 2 h; inhibition, % at 21.7 µM; hit rate 1.5% among 220,000;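 active = compounds that cut the protein-peptide binding signal by more than 50% relative to plate controls in a single-dose test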;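 note: His-tagged Mcl-1 with rhodamine Noxa BH3 peptide and terbium anti-His antibody; 0% = Mcl-1 plus Noxa peptide wells and 100% = peptide-only wells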
Target sequence (Q07820 whole entry, looked up): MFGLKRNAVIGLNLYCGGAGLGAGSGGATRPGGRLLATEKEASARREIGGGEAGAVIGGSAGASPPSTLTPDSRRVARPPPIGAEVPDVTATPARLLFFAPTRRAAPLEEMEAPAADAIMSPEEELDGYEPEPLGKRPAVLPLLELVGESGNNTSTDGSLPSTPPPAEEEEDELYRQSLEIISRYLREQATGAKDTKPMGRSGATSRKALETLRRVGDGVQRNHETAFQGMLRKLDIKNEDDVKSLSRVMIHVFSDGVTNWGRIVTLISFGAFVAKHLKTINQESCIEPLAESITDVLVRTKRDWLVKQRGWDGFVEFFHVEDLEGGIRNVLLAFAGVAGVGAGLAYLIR
Mcl1-Bid inh – disrupts binding of human Mcl-1 to Bid peptide. TR-FRET Mcl-1/Bid-Dy647 peptide binding, 1536-well. inhibition, % at 21.7 µM. hit rate 0.97% among 220,000. AID 1021;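 active = compounds that cut the binding signal by more than half at the single screening dose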;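 note: His-tagged Mcl-1 with europium anti-His antibody binding Bid BH3 peptide; 0% = Mcl-1 plus peptide wells and 100% = peptide-only wells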
14-3-3 Bad PPI – disrupts binding of bovine 14-3-3 zeta to phospho-Bad peptide | inhibition, % at 21.7 µM | hit rate 0.71% among 220,000 | TR-FRET 14-3-3zeta/Dy647-pBad peptide displacement, 1 h | P63103;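 active = inhibition above about 70%, limit read from the data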;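 note: 0% = full 14-3-3 plus peptide FRET controls and 100% = background without 14-3-3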
Target sequence (P63103 whole entry, looked up): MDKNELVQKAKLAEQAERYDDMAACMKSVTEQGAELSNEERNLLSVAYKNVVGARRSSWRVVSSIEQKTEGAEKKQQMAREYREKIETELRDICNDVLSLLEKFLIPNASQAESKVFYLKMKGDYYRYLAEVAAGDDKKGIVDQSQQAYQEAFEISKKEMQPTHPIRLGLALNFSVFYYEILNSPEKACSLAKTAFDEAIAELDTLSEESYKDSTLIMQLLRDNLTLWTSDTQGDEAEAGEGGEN
MCL1-BIM inh – MCL1-BIM-BH3 interaction inhibition (human) | Q07820 | GST-MCL1 / FITC-Bim-BH3 fluorescence polarization | inhibition, % at 10.9 µM | hit rate 0.68% among 320,000 | AID 2057;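 active = inhibition above the mean inhibition of all tested compounds plus 3 SD, set per campaign, cut at about 40% in these data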;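 note: 0% = DMSO wells and 100% = unlabeled Bim-BH3 peptide control; higher means more loss of mP so more displacement of Bim peptide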
Mcl-1 Bim block – inhibitors of Bim-Mcl-1 interaction, human | Q07820 | Bead-based flow cytometry, Bim peptide-Mcl-1 binding | inhibition, % at 10 µM | hit rate 0.1% among 190,000 | AID 1009; in the data active = inhibition above about 40%;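 note: 0% = no compound tracer wells and 100% = peptide blocker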
* marks the source's active call; other numbers are inactive results; . = no result given; + = active, no number; [ ] = another dose, or the depositor's remark.

SMILES	eIF4E 4G PPI	Mcl1-Noxa inh	Mcl1-Bid inh	14-3-3 Bad PPI	MCL1-BIM inh	Mcl-1 Bim block
Cc1cccc(C)c1NC(=O)CSc1nc(COc2ccccc2)nc2ccccc12	-33	0	59*	12	28	10
CCOc1ccc(NC(=S)NN2C(C)CCCC2C)cc1 (configuration not stated)	-5	25	57*	-34	32	-8
O=C(CCc1ccc(Oc2cc([N+](=O)[O-])cc([N+](=O)[O-])c2)cc1)N1CCCCCC1	8	10	7	-1	14	-6
COc1ccccc1-n1c(SCc2cc(=O)oc3cc(O)ccc23)nc2ccccc2c1=O	15	67*	-71	-25	2	-1
COc1cccc2[nH]c3c(N4CCc5ccccc5C4)ncnc3c12	-7	62*	-13	-4	1	.
Cc1ccc(OCC(O)CN2CCOCC2)c(C)c1 (configuration not stated)	.	.	.	.	14	.
COc1ccccc1NC(=O)c1cnc(SCC(=O)NCC2CCCO2)n(C)c1=O (configuration not stated)	.	.	.	.	-5	.
COc1ccc2[nH]c(=O)c(CN(C(=O)C3CCCO3)c3ccc(C)c(C)c3)cc2c1 (configuration not stated)	-4	-18	100*	3	-8	.
Cc1cc(C)c2c(N)c(C(=O)c3ccc(Cl)c(Cl)c3)sc2n1	16	43	38	82*	3	-1
COc1ccc(-c2nn[nH]n2)cc1OC	-9	18	13	36	1	-1
O=C(Cc1cccs1)N1CCN=C1SCc1cccc(F)c1	0	-13	-34	-5	2	.
COc1ccc(C2=Nn3c(nnc3-c3ccco3)SC2)cc1	8	8	-10	20	6	8
COc1ccc(C2(C)NC(=O)N(CC(=O)NCCC3=CCCCC3)C2=O)cc1OC (configuration not stated)	6	6	84*	1	-21	-1
CCc1nc(Nc2ccc(N3CCN(C(C)=O)CC3)cc2)c2oc3ccccc3c2n1	0	85*	33	49	12	0
Cc1ccc2nc(-c3ccc(NC(=S)NC4CC(C)(C)NC(C)(C)C4)cc3)sc2c1	21	40	28	93*	0	0
COc1ccccc1CNC(=O)CCS(=O)(=O)c1ccc(Cl)cc1	.	.	.	.	-2	.
CC1(C)NC(=O)N(CC(O)CN(c2ccccc2)S(=O)(=O)c2ccccc2[N+](=O)[O-])C1=O (configuration not stated)	.	.	.	.	-6	.
CN1C2C=C3C(C#N)=C(N)C(C#N)(C#N)[C@@H](c4ccsc4)[C@@H]3C1CC2 (some centres not stated)	-2	10	-17	-22	30	53*
CN(NC(=O)COc1ccccc1)c1ccccc1	-3	-16	94*	5	1	-8
COc1ccc(-c2nn(-c3ccccc3)cc2C(=O)NC2CCCCC2C)cc1 (configuration not stated)	.	.	.	.	-1	.
O=C(Nc1ccccc1)C1=C[C@@H](c2coc3ccccc3c2=O)C[C@@H](OCCCCO)O1	-2	29	2	2	6	0
Cc1ccnc(NC(=O)C(Cc2ccccc2)NC(=O)c2ccccc2)c1 (configuration not stated)	.	.	.	.	8	.
COc1cc(CCC(=O)Nc2ccc(Cl)c(C(F)(F)F)c2)cc(OC)c1OC	2	-3	-10	75*[fluorescence artefact?]	7	-5
Cc1ccc2nc(NC(=O)c3cc(-c4ccco4)nc4ccccc34)sc2c1	3	42	53*	8	1	0
COc1cccc(CN2CCSCC2)c1	3	41	62*	68	0	0
SMILES	eIF4E 4G PPI	Mcl1-Noxa inh	Mcl1-Bid inh	14-3-3 Bad PPI	MCL1-BIM inh	Mcl-1 Bim block
Nc1nc(-c2ccco2)c(-c2ccco2)s1	2	42	-35	-7	25	-3
COCCn1nnnc1CN1CCN2CCCC2C1 (configuration not stated)	1	24	14	86*	4	-1
O=C1CCC(=O)N1c1nc2n(n1)C(c1ccccc1)C=C(c1ccc(Br)cc1)N2 (configuration not stated)	.	-2	-93	.	29	-1
CC(C)(C)OC(=O)NC(Cc1ccccc1)C(=O)O (configuration not stated)	4	36	60*	23	4	.
O=C(Cn1cnc2cc([N+](=O)[O-])ccc2c1=O)Nc1cccc(S(=O)(=O)N2CCOCC2)c1	2	53*	-6	-7	9	-2
S=c1nccc(-c2ccc(Cl)cc2)[nH]1	2	9	-74	-4	3	.
CCCCNS(=O)(=O)c1ccc(OC)c(C)c1	3	-13	4	-14	16	0
O=C(C1CCCN(Cc2ccccc2Br)C1)N1CCCCC1 (configuration not stated)	10	-22	59*	62	9	-4
CC1C(=O)NN=C1C(=O)N/N=C\c1ccc(O)cc1O (configuration not stated)	1	74*	-75	-5	8	1
Cc1c(C(=O)NC2CCN(Cc3ccccc3)C2)oc2c(Cl)cccc12 (configuration not stated)	.	.	.	.	5	.
COc1ccc(-c2csc(NC(=O)CSc3nc(C)nc4sc(C(=O)O)c(C)c34)n2)cc1	4	99*	36	52	8	.
N#CC1=C(N)N(c2ccccc2)C(c2ccccc2)C1(C#N)C#N (configuration not stated)	.	.	.	.	4	2
O=C1NC(c2ccc(-c3ccccc3[N+](=O)[O-])o2)C(C(=O)c2ccc(F)cc2)C(O)(C(F)(F)F)N1 (configuration not stated)	0	55*	-3	0	0	-2
COc1ccc(C2C=C(c3cccs3)Nc3nc(CCCO)nn32)cc1 (configuration not stated)	.	-12	-108	.	+	-2
CC(=O)Cc1nsc(NC(=O)c2ccc(-c3cc(Cl)ccc3Cl)o2)n1	-1	18	3	-7	7	-3
Cc1ccc(S(=O)(=O)N(C)C)cc1NC(=O)COC(=O)c1ccc2c(c1)OCCO2	1	14	4	1	0	-4
Cc1ccc(C)c(S(=O)(=O)/N=C2\C=C(NS(=O)(=O)c3ccccc3)C(=O)c3ccccc32)c1	.	.	.	.	13	.
CCOc1ccc(S(=O)(=O)N2CCCC(C(=O)N3CCOCC3)C2)cc1Cl (configuration not stated)	.	.	.	.	6	.
CCC1(c2ccc(F)cc2)NC(=O)N(CC(=O)Nc2cc(C)on2)C1=O (configuration not stated)	.	.	.	.	1	.
Cc1ccc(/C=N/n2c(-c3cccs3)n[nH]c2=S)cc1	20	22	-42	-1	-16	-1
CCC1CCCCN1CCCNC(=O)Cn1c(=O)c2cccn2c2cccnc21 (configuration not stated)	.	.	.	.	0	.
O=C(c1ccc([N+](=O)[O-])cc1)N1CCCC1	3	5	-5	1	-2	.
Cc1cc(F)ccc1NCC(=O)Nc1ccccc1Br	3	2	-43	-2	5	-6
N#Cc1cc(-c2ccccc2)nn1-c1ccccc1	66*[fluorescence artefact?]	97*	27	80*[fluorescence artefact?]	43*	5
O=C(Nc1ccc(-n2nncc2-c2ccco2)cc1)c1cc2ccccc2oc1=O	-64	-58	-120	79*[fluorescence artefact?]	-3	0
Oc1ccc(N=Nc2cccc(C(F)(F)F)c2)cc1C=Nc1ccc(N2CCOCC2)cc1	-12	69*	11	5	9	3
COc1cccc(-c2nc(N3CCN(C)CC3)c3ccccc3n2)c1O	8	68*	-54	-2	4	.
